Only some compounds are listed: those with a hit (about 2.8% of all), similar ones and a draw of the others.
B2AR arrestin = qHTS assay of beta-arrestin-biased ligands of beta2-adrenergic receptor; Beta-2 adrenergic receptor (Homo sapiens), P07550; beta-arrestin recruitment to beta2AR, cell-based reporter; Potency, µM (series often up to 46.1 µM), for the others: top-dose activation, most hits filed as activators; 330,000 compounds, 0.02% hits; AID 492947, 2010; active means well fitted activation curve with a large enough effect; inconclusive means small, poorly fitted or top-dose-only effect;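 further: potency means the concentration at half of the fitted maximal effect; 0% = DMSO controls and full agonism = EC100 isoproterenol or metaproterenol; nearly all actives have a fitted effect of over 65% in size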
DRD3 agonist = qHTS of D3 Dopamine Receptor Agonist: qHTS; D3R DiscoveRx beta-arrestin cells, luminescence, 90 min; max activation, %; 410,000 compounds, 0.58% hits; in the data active means max activation above about 30%; further: 0% is about no effect
Target sequence (P35462 whole entry, looked up): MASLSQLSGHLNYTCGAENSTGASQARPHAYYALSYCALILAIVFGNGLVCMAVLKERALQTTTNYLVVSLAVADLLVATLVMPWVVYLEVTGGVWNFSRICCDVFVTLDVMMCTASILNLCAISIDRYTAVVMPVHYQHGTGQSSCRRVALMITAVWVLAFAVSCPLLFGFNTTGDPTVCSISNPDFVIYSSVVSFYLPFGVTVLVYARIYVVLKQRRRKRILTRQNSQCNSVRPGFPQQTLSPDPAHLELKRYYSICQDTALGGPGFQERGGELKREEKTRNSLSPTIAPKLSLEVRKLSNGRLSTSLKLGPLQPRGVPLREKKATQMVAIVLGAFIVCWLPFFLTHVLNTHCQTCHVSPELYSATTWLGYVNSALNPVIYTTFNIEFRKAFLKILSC
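Cells at 1500/well, incubated overnight, then treated with pinned compounds (dopamine as control) for 90 min at 37 degrees C. DiscoveRx reagent added for 30 - 60 minutes at room temperature; luminescence read.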
DRD3 antagonist = qHTS of D3 Dopamine Receptor Antagonist: qHTS. D(3) dopamine receptor (Homo sapiens), P35462. max response, negative = inhibition, %. D3R cells, DiscoveRx beta-arrestin luminescence, antagonist mode; active compounds read low. 360,000 compounds, 2.5% hits; in the data active means max response below about -50%; inconclusive means no clear call, values can overlap the other calls; further: on the % scale 0 is the no-effect control and ±100 the full control effect
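Cells expressing the human receptor were seeded at 1500 cells/well, incubated overnight at 37 degrees C in 5% CO2, then exposed to library compounds with dopamine controls for 90 minutes at 37 degrees C before luminescent detection.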
Giardia kill = Small Molecules that selectively kill Giardia lamblia: qHTS; Giardia lamblia trophozoite viability; activity change, % at 7.66 µM, hits read low; 340,000 compounds, 0.15% hits; AID 540267, 2011; in the data active means activity change below about -80%; inconclusive means between about -30% and that limit;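 further: parasites exposed to compound for two days anaerobically before the ATP read; on the % scale 0 is the no-effect control and ±100 the full control effect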
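Anaerobic 48 hrs incubation at 37 deg C of 100 trophozoites/well with test compounds; ATPLite 1-Step luminescence, 15-30 min RT, reports cellular ATP as viability.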
* = called active by the depositor; ? = inconclusive; . = no result given; ! = a repeat was not active.

SMILES	B2AR arrestin	DRD3 agonist	DRD3 antagonist	Giardia kill
CCOC(=O)C1CCCN(C(=O)c2cc3nc(-c4ccc5c(c4)OCO5)cc(C(F)(F)F)n3n2)C1 (stereo unspecified)	0%	120*	47	-9
O=C(Nc1ccccc1)Nc1ccc(Cl)c(S(=O)(=O)N2CCOCC2)c1	0%	-11	-51*	0
NC(c1csc(NC(=O)Nc2ccccc2Cl)n1)C1CCCCC1 (stereo unspecified)	.	58*	-28	.
COc1ccccc1N1CCN(C(c2cc3ccc(C)cc3[nH]c2=O)c2nnnn2C2CCCC2)CC1 (stereo unspecified)	0%	-9	-70*	3
Cc1cccc(C(=O)Nc2ccc(OCc3cc(=O)n4ccsc4n3)cc2)c1	.	1	.	.
O=C(c1ccccc1)c1ccc2nc(Nc3ccccc3Cl)c3nncn3c2c1	.	-1	.	.
COc1ccc(C(=O)NCCN2CCC(n3c(=O)[nH]c4ccccc43)CC2)cc1F	.	-11	-91*	.
COc1ccc(C(=O)O)cc1S(=O)(=O)N1CCN(c2ccccn2)CC1	0%	-1	3	-4
O=C(C1CCCCN1S(=O)(=O)c1ccccc1[N+](=O)[O-])N1CCCC1 (stereo unspecified)	0%	0	-53*	2
CC1CN(CCOCCSc2ccc(Cl)cc2)CC(C)O1 (stereo unspecified)	0%	-7	-64*	?
Clc1ccc(CN2CCCCCCC2)cc1Cl	0%	-1	-90*	0
CC(C)(CO)NC12CC3CC(CC(C3)C1)C2	0%	1	-14	-13
Cc1cc2c(n1-c1ccc(Br)cc1)CC(C)(C)CC2=O	-1%	-2	-18	19
Fc1ccc(CN2CC[C@H]3C=CCc4cccc(c43)C2)cc1	0%	-60	-53*	?
CC1(C(=O)NCCC#N)CCN1C(=O)C1(c2ccccc2)CC1 (stereo unspecified)	.	-10	-63*	.
CCn1cc(C(=O)N2CCN(c3ccccc3)CC2)c(=O)c2cc(S(=O)(=O)N(C)C3CCCCC3)ccc21	.	0	.	.
Cc1ccc(S(=O)(=O)Cn2nnnc2C(C(C)C)N2CCN(Cc3ccco3)CC2)cc1 (stereo unspecified)	0%	-31	-59*	4
COc1ccc(NC2=NC3(CCCCC3)N=C(N)N2)cc1	0%	0	-13	-21
O=C(Nc1ccc(F)cc1)c1ccc(Cn2nc(N3CCN(c4ccccc4)CC3)ccc2=O)o1	.	-2	.	.
O=C(NCCN1CCC(n2c(=O)[nH]c3ccccc32)CC1)c1ccc(OC(F)(F)F)cc1	.	-12	-86*	.
O=C(/C=C/NNC(=O)c1ccccc1)c1ccc(Br)cc1	5%	-14	-77*	-11
CCn1nnc(NC(=O)c2ccc([N+](=O)[O-])o2)n1	-1%	2	-12	-103*
Cn1c(SCC(=O)NC(=O)c2cccc([N+](=O)[O-])c2)nnc1-c1ccc(F)cc1	0%	-4	-27	7
CCn1c(=NC(=O)c2ccc(S(=O)(=O)N3CCCCC3)cc2)sc2cccc(OC)c21	.	-5	.	.
O=C(COc1ccccc1F)NC1CCN(Cc2ccccc2)CC1	0%	-45	-65*	1
SMILES	B2AR arrestin	DRD3 agonist	DRD3 antagonist	Giardia kill
COc1ccccc1CNC(=O)N1CCN(S(=O)(=O)c2ccc(Cl)cc2)CC1	0%	7	6	-17
Cc1ccc(/C=C/S(=O)(=O)NCC(=O)OCC(=O)Nc2ccc(C(N)=O)cc2)cc1	0%	1	16	-16
CCCn1cc(S(=O)(=O)c2ccccc2)c(=O)c2cc(F)c(N3CCCC3)cc21	.	7	.	.
CCSc1nnc(NC(=O)c2nc(S(=O)(=O)Cc3ccc(F)cc3)ncc2Cl)s1	0%	-18	-68*	2
C/C=C(\C)CN1CCN(c2ccccc2)CC1	0%	-7	-71*	10
Clc1cccc(CN2CCc3c([nH]c4ccccc34)C2)c1	0%	-21	-59*	-24
CCOC(=O)c1cc(-c2ccccc2)n(CCCC(=O)Nc2cccc(C)c2C)c1C	.	-14	.	.
CC(C)C(=O)NCCn1ccc2ccccc21	-1%	-3	-53*	-7
CCN(CC)S(=O)(=O)c1ccc(NC(=O)c2c(C)oc3ncnc(N4CCOCC4)c23)cc1	.	3	.	.
COc1ccc(Nc2nc3ccccc3n3nnnc23)cc1	0%	0	-90*	22
CCc1ccc2[nH]c(=O)c(CN(Cc3ccc4c(c3)OCO4)Cc3nnnn3C3CCCC3)cc2c1	0%	35*	15	-8
Cc1ccc(C)c(N2CCN(C(=O)CCc3nc(-c4ccccc4C(F)(F)F)no3)CC2)c1	0%	39*	108	-17
C[C@H](NC(=O)c1nc[nH]c1C(=O)N1CCN(C(=O)OC(C)(C)C)CC1)C(=O)OCc1ccccc1	1%	12	20	-9
FC(F)(F)c1ccc2c(c1)NCC1CCCN21 (stereo unspecified)	-1%	4	19	0
COc1ccc(CNC(=O)c2nc(S(=O)(=O)Cc3ccccc3)ncc2Cl)cc1	-1%	-5	-97*	-11
CC(C)(C)NC[C@H](O)COc1ccccc1C1CCCC1	.	-25	.	.
COc1ccc(C(=O)C=CNNC(=O)c2ccc(Cl)cc2)cc1	0%	-12	-54*	12
COc1cccc(OCC(O)CN2CCc3ccccc3C2)c1 (stereo unspecified)	0%	-14	-91*	-20
O=S(=O)(c1cc(Br)c(Br)s1)N1CCN(c2ccccc2)CC1	.	-5	.	.
CC(C)(C)OC(=O)NC1CC2CCCC(C1)N2Cc1ccccc1 (stereo unspecified)	-1%	-21	-85*	2
Cc1ccc[n+](CC(=O)Nc2c(Cl)cc(Cl)cc2Cl)c1	0%	-3	-17	5
CN1C[C@@H]2C[C@H]1CN2c1cc2c(cc1F)c(=O)c(C(=O)O)cn2C1CC1	.	2	.	.
COc1ccc(-c2noc(CCCC(=O)N3CCN(c4cc(C)ccc4C)CC3)n2)cc1	0%	5	42	47
CCOC(=O)/C(=C/c1ccc(OC(F)F)cc1)C1=Nn2c(nnc2-c2ccc(Cl)cc2)SC1	.	-17	-62*	-7
Cc1cc2cc3c(=O)[nH]c(=O)cc-3n(CC(O)C(O)C(O)CO)c2cc1C (stereo unspecified)	.	-24	-97*	.
Cc1cccc(C)c1NC(=O)C[N+](C)(C)CC(O)COc1cccc2ccccc12 (stereo unspecified)	0%	-15	-52*	-17
COc1ccc([N+](=O)[O-])cc1NC(=O)C(C)c1ccccc1 (stereo unspecified)	0%	-12	-13	-18
CC[C@@H](CO)NCCN[C@@H](CC)CO	.	2	.	.
COc1ccc(C(=O)NNC(=O)CSc2nnc(-c3ccc(O)cc3)n2C)cc1	0%	-2	5	11
